# Data: publication PMC8384837, “Expanding the binding specificity for RNA recognition by a PUF domain”
# Residue numbers refer to the chain shown, from its start.
# How the values were obtained:
# Experiment in all cases: yeast three-hybrid, YBZ-1, SC-Leu-His + 0.5 mM 3-AT, 4 days
# Details in all cases: tags: N-Gal4 AD-HA kept; label: inside an RPR1-promoter hybrid RNA with tandem MS2 sites; ssRNA
# PUM1 PUF domain R8-KFC = PUM1 PUF domain R8-KFC (Homo sapiens, UniProt Q14671 828-1176, N1122K;Y1123F;Q1126C)
# Outline: (§1)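 Matching RNA elements and Pumilio-1 PUF domain libraries, randomized at the three base-contacting residues of every repeat, were co-expressed from a centromeric plasmid in strain YBZ-1 (LexA–MS2 coat fusion, HIS3 reporter). The repeat regions were PCR-amplified and Illumina-sequenced from cells grown four days on SC-Leu (input) or SC-Leu-His + 0.5 mM 3-AT (selection). The interaction score is the log change in variant frequency from input to selection. It is computed in log2, with a pseudocount of 1 for absent variants.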
# PUM1 PUF domain R4-NNL = PUM1 PUF domain R4-NNL (Homo sapiens, UniProt Q14671 828-1176, H972N;Q975L)
# Outline: as §1
# PUM1 PUF domain R6-CWC = molecular target: T1, PUM1 PUF domain R6-CWC (Homo sapiens, UniProt Q14671 828-1176, N1043C;Y1044W;Q1047C)
# T1 sequence: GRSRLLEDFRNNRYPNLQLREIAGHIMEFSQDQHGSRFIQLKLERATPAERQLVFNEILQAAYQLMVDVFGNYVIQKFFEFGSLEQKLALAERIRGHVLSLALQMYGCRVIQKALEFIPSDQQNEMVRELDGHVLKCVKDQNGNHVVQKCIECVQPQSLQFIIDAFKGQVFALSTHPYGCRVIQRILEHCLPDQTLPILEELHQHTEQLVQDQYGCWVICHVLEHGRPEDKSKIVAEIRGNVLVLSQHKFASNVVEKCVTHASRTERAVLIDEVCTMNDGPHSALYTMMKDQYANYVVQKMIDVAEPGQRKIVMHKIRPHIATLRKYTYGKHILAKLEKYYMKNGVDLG
# Outline: as §1
# PUM1 PUF domain R8-CFR = PUM1 PUF domain R8-CFR (Homo sapiens, UniProt Q14671 828-1176, N1122C;Y1123F;Q1126R)
# Outline: as §1
# PUM1 PUF domain R8-PYW = PUM1 PUF domain R8-PYW (Homo sapiens, UniProt Q14671 828-1176, N1122P;Q1126W)
# Outline: as §1
# PUM1 PUF domain R8-TRK = PUM1 PUF domain R8-TRK (Homo sapiens, UniProt Q14671 828-1176, N1122T;Y1123R;Q1126K)
# Outline: as §1
# PUM1 PUF domain R5-SLC = PUM1 PUF domain R5-SLC (Homo sapiens, UniProt Q14671 828-1176, C1007S;R1008L;Q1011C)
# Outline: as §1
# PUM1 PUF domain R4-SPN = PUM1 PUF domain R4-SPN (Homo sapiens, UniProt Q14671 828-1176, N971S;H972P;Q975N)
# Outline: as §1
# PUM1 PUF domain R6-RRE = molecular target: T2, PUM1 PUF domain R6-RRE (Homo sapiens, UniProt Q14671 828-1176, N1043R;Y1044R;Q1047E)
# T2 sequence: T1 sequence with C216R, W217R, C220E
# Outline: as §1
# PUM1 PUF domain R4-NNC = PUM1 PUF domain R4-NNC (Homo sapiens, UniProt Q14671 828-1176, H972N;Q975C)
# Outline: as §1
# PUM1 PUF domain R6-CFN = molecular target: T3, PUM1 PUF domain R6-CFN (Homo sapiens, UniProt Q14671 828-1176, N1043C;Y1044F;Q1047N)
# T3 sequence: T1 sequence with W217F, C220N
# Outline: as §1
# PUM1 PUF domain R1-VRR = PUM1 PUF domain R1-VRR (Homo sapiens, UniProt Q14671 828-1176, S863V;Q867R)
# Outline: as §1
# PUM1 PUF domain R1-RCC = PUM1 PUF domain R1-RCC (Homo sapiens, UniProt Q14671 828-1176, S863R;R864C;Q867C)
# Outline: as §1
# PUM1 PUF domain R1-KCN = PUM1 PUF domain R1-KCN (Homo sapiens, UniProt Q14671 828-1176, S863K;R864C;Q867N)
# Outline: as §1
# PUM1 PUF domain R7-SRR = PUM1 PUF domain R7-SRR (Homo sapiens, UniProt Q14671 828-1176, N1080R;E1083R)
# Outline: as §1
# PUM1 PUF domain R7-ERK = PUM1 PUF domain R7-ERK (Homo sapiens, UniProt Q14671 828-1176, S1079E;N1080R;E1083K)
# Outline: as §1
# PUM1 PUF domain R7-KHS = PUM1 PUF domain R7-KHS (Homo sapiens, UniProt Q14671 828-1176, S1079K;N1080H;E1083S)
# Outline: as §1
# PUM1 PUF domain R3-LNS = PUM1 PUF domain R3-LNS (Homo sapiens, UniProt Q14671 828-1176, C935L;R936N;Q939S)
# Outline: as §1
# PUM1 PUF domain R5-DRD = PUM1 PUF domain R5-DRD (Homo sapiens, UniProt Q14671 828-1176, C1007D;Q1011D)
# Outline: as §1
# PUM1 PUF domain R5-RLQ = PUM1 PUF domain R5-RLQ (Homo sapiens, UniProt Q14671 828-1176, C1007R;R1008L)
# Outline: as §1
sequence,measurement,setting,value
GGCUAGAACUAGUGGAUCCCCCGGCGCCCGGCGGCUCGAGCCCGGGUAAGUGUAAAUAGUCUGCAUGCCGCCGGGCGCCAUGCCUGCAGGUCGACUCUAGAAAACAUG,binding signal,PUM1 PUF domain R8-KFC,2.49 log2 enrichment (interaction score)
same,binding signal,PUM1 PUF domain R4-NNL,3.79 log2 enrichment (interaction score)
same,binding signal,PUM1 PUF domain R6-CWC,3 log2 enrichment (interaction score)
same,binding signal,PUM1 PUF domain R8-CFR,4.47 log2 enrichment (interaction score)
same,binding signal,PUM1 PUF domain R8-PYW,3.3 log2 enrichment (interaction score)
same,binding signal,PUM1 PUF domain R8-TRK,2.15 log2 enrichment (interaction score)
same,binding signal,PUM1 PUF domain R5-SLC,0.65 log2 enrichment (interaction score)
same,binding signal,PUM1 PUF domain R4-SPN,2.58 log2 enrichment (interaction score)
same,binding signal,PUM1 PUF domain R6-RRE,4.26 log2 enrichment (interaction score)
same,binding signal,PUM1 PUF domain R4-NNC,2.42 log2 enrichment (interaction score)
GGCUAGAACUAGUGGAUCCCCCGGCGCCCGGCGGCUCGAGCCCGGGUAAGUGUACAUAGUCUGCAUGCCGCCGGGCGCCAUGCCUGCAGGUCGACUCUAGAAAACAUG,binding signal,PUM1 PUF domain R4-SPN,1.41 log2 enrichment (interaction score)
GGCUAGAACUAGUGGAUCCCCCGGCGCCCGGCGGCUCGAGCCCGGGUAAGUGAAAAUAGUCUGCAUGCCGCCGGGCGCCAUGCCUGCAGGUCGACUCUAGAAAACAUG,binding signal,PUM1 PUF domain R6-CFN,5.35 log2 enrichment (interaction score)
GGCUAGAACUAGUGGAUCCCCCGGCGCCCGGCGGCUCGAGCCCGGGUAAGUGUAAAUCGUCUGCAUGCCGCCGGGCGCCAUGCCUGCAGGUCGACUCUAGAAAACAUG,binding signal,PUM1 PUF domain R1-VRR,2.85 log2 enrichment (interaction score)
GGCUAGAACUAGUGGAUCCCCCGGCGCCCGGCGGCUCGAGCCCGGGUAAGUGUAAAUGGUCUGCAUGCCGCCGGGCGCCAUGCCUGCAGGUCGACUCUAGAAAACAUG,binding signal,PUM1 PUF domain R1-RCC,2.4 log2 enrichment (interaction score)
GGCUAGAACUAGUGGAUCCCCCGGCGCCCGGCGGCUCGAGCCCGGGUAAGUGUAAAUUGUCUGCAUGCCGCCGGGCGCCAUGCCUGCAGGUCGACUCUAGAAAACAUG,binding signal,PUM1 PUF domain R1-RCC,2.58 log2 enrichment (interaction score)
same,binding signal,PUM1 PUF domain R1-VRR,1.88 log2 enrichment (interaction score)
same,binding signal,PUM1 PUF domain R1-KCN,3.67 log2 enrichment (interaction score)
GGCUAGAACUAGUGGAUCCCCCGGCGCCCGGCGGCUCGAGCCCGGGUAAGCGUAAAUAGUCUGCAUGCCGCCGGGCGCCAUGCCUGCAGGUCGACUCUAGAAAACAUG,binding signal,PUM1 PUF domain R8-KFC,6.35 log2 enrichment (interaction score)
same,binding signal,PUM1 PUF domain R8-CFR,4.3 log2 enrichment (interaction score)
same,binding signal,PUM1 PUF domain R8-TRK,3.25 log2 enrichment (interaction score)
GGCUAGAACUAGUGGAUCCCCCGGCGCCCGGCGGCUCGAGCCCGGGUAAGUUUAAAUAGUCUGCAUGCCGCCGGGCGCCAUGCCUGCAGGUCGACUCUAGAAAACAUG,binding signal,PUM1 PUF domain R7-SRR,2.68 log2 enrichment (interaction score)
GGCUAGAACUAGUGGAUCCCCCGGCGCCCGGCGGCUCGAGCCCGGGUAAGGGUAAAUAGUCUGCAUGCCGCCGGGCGCCAUGCCUGCAGGUCGACUCUAGAAAACAUG,binding signal,PUM1 PUF domain R8-KFC,2.66 log2 enrichment (interaction score)
GGCUAGAACUAGUGGAUCCCCCGGCGCCCGGCGGCUCGAGCCCGGGUAAGUCUAAAUAGUCUGCAUGCCGCCGGGCGCCAUGCCUGCAGGUCGACUCUAGAAAACAUG,binding signal,PUM1 PUF domain R7-SRR,2.92 log2 enrichment (interaction score)
same,binding signal,PUM1 PUF domain R7-ERK,5.87 log2 enrichment (interaction score)
same,binding signal,PUM1 PUF domain R7-KHS,3.33 log2 enrichment (interaction score)
GGCUAGAACUAGUGGAUCCCCCGGCGCCCGGCGGCUCGAGCCCGGGUAAGUGUAAUUAGUCUGCAUGCCGCCGGGCGCCAUGCCUGCAGGUCGACUCUAGAAAACAUG,binding signal,PUM1 PUF domain R3-LNS,3.52 log2 enrichment (interaction score)
GGCUAGAACUAGUGGAUCCCCCGGCGCCCGGCGGCUCGAGCCCGGGUAAGUGUAAGUAGUCUGCAUGCCGCCGGGCGCCAUGCCUGCAGGUCGACUCUAGAAAACAUG,binding signal,PUM1 PUF domain R3-LNS,4.27 log2 enrichment (interaction score)
GGCUAGAACUAGUGGAUCCCCCGGCGCCCGGCGGCUCGAGCCCGGGUAAGUGUAUAUAGUCUGCAUGCCGCCGGGCGCCAUGCCUGCAGGUCGACUCUAGAAAACAUG,binding signal,PUM1 PUF domain R4-NNL,3 log2 enrichment (interaction score)
same,binding signal,PUM1 PUF domain R4-SPN,4.43 log2 enrichment (interaction score)
same,binding signal,PUM1 PUF domain R4-NNC,3.85 log2 enrichment (interaction score)
GGCUAGAACUAGUGGAUCCCCCGGCGCCCGGCGGCUCGAGCCCGGGUAAGUAUAAAUAGUCUGCAUGCCGCCGGGCGCCAUGCCUGCAGGUCGACUCUAGAAAACAUG,binding signal,PUM1 PUF domain R7-KHS,2.08 log2 enrichment (interaction score)
GGCUAGAACUAGUGGAUCCCCCGGCGCCCGGCGGCUCGAGCCCGGGUAAGUGUGAAUAGUCUGCAUGCCGCCGGGCGCCAUGCCUGCAGGUCGACUCUAGAAAACAUG,binding signal,PUM1 PUF domain R5-DRD,4.33 log2 enrichment (interaction score)
same,binding signal,PUM1 PUF domain R5-SLC,2.98 log2 enrichment (interaction score)
GGCUAGAACUAGUGGAUCCCCCGGCGCCCGGCGGCUCGAGCCCGGGUAAGUGUUAAUAGUCUGCAUGCCGCCGGGCGCCAUGCCUGCAGGUCGACUCUAGAAAACAUG,binding signal,PUM1 PUF domain R5-RLQ,1.58 log2 enrichment (interaction score)
GGCUAGAACUAGUGGAUCCCCCGGCGCCCGGCGGCUCGAGCCCGGGUAAGUGUCAAUAGUCUGCAUGCCGCCGGGCGCCAUGCCUGCAGGUCGACUCUAGAAAACAUG,binding signal,PUM1 PUF domain R5-RLQ,2.19 log2 enrichment (interaction score)
